Results filed as inconclusive are left out. Activity calls are given as the source filed them. How the source made its calls: active means hit-call score of the fitted dose curve at least 0.9, where 1 is the maximum; inconclusive means response in the unintended direction; inactive means score below 0.9.

This passage reports outcome and AC50 results from PubChem BioAssay (EPA / NIEHS).

Tested on in one assay: not listed separately
Briefly: CCTE_Mundy_HCI_iCellGluta_NOG_NeuriteCount: CCTE's Neurite Outgrowth Assay in iCellGluta cells for Neurite Count, Mundy Lab (AID 2284342).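 Further: chemical exposure about 48 hours starting 2 hours after plating.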
Consider `C=CCC1=C(C)[C@@H](OC(=O)[C@@H]2[C@@H](C=C(C)C)C2(C)C)CC1=O`, for which the molecule was called inactive.

With `COP(N)(=O)SC` (stereo unspecified), the molecule was classed as inactive.

Consider `C=CC1(C)OC(=O)N(c2cc(Cl)cc(Cl)c2)C1=O` (stereo unspecified), for which the molecule was classed as inactive.

The AC50 is the concentration giving half of the maximal activity seen. With `CCCCC(CC)COC(=O)c1ccccc1C(=O)OCC(CC)CCCC` (stereo unspecified), the AC50 was 30.4 µM (active).

Take `CCCCOC(=O)c1ccccc1C(=O)OCCCC`: the call was inactive.

Regarding `CCOC(=O)CC(SP(=S)(OC)OC)C(=O)OCC` (stereo unspecified), the result was inactive.

For `COC(=O)N(OC)c1ccccc1COc1ccn(-c2ccc(Cl)cc2)n1`, the AC50 was 3.35 µM (active).

In the case of `CO/C=C(/C(=O)OC)c1ccccc1Oc1cc(Oc2ccccc2C#N)ncn1`, the AC50 is 21.5 µM (active).

Turning to `CC(C)(C)c1ccc(CSc2cnn(C(C)(C)C)c(=O)c2Cl)cc1`, the AC50 is 0.374 µM (active).

Take `N#Cc1nn(-c2c(Cl)cc(C(F)(F)F)cc2Cl)c(N)c1S(=O)C(F)(F)F` (stereo unspecified): the outcome was inactive.

In the case of `CCCCNC(=O)n1c(NC(=O)OC)nc2ccccc21`, the molecule was classed as inactive.

`Cc1ccc(-c2c(Cl)nc(C#N)n2S(=O)(=O)N(C)C)cc1`: the AC50 is 50 µM (active).

As for `CN(C)C(=S)SSC(=S)N(C)C`, the AC50 was 0.0447 µM (active).

Turning to `CCOc1cc(Oc2ccc(C(F)(F)F)cc2Cl)ccc1[N+](=O)[O-]`, the AC50 was 66.4 µM (active).

With `C=CCC1=C(C)C(OC(=O)C2C(C=C(C)C)C2(C)C)CC1=O` (stereo unspecified), the molecule was called inactive.

With `COP(=S)(OC)Oc1nc(Cl)c(Cl)cc1Cl`, the AC50 was 27.8 µM (active).

The test system of another assay is SERPINA7 (gene 6906). The assay can be described thus: CCTE_GLTED_hTBG: CCTE's human Thyroxine-binding Globulin (TBG) Inhibition Assay, Great Lakes Toxicology and Ecology Division (GLTED) Lab (AID 2284343).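 Further: active chemicals lower fluorescence versus DMSO baseline by displacing probe.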 The essentials: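 Steps: combine TBG with chemical; incubate 2 hours so that disruptors release ANSA; record fluorescence (380 ex, 475 em). Loss of signal was fitted against DMSO controls.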
As to `CCCCOC(=O)c1ccccc1C(=O)OCCCC`, the AC50 was 11.4 µM (active).

`Cc1cc(Cl)ccc1OCC(=O)O`: the AC50 was 59.6 µM (active).

`C#CCOS(=O)OC1CCCCC1Oc1ccc(C(C)(C)C)cc1` (stereo unspecified): the AC50 is 25.2 µM (active).

Regarding `CCCN(CCC)c1c([N+](=O)[O-])cc(S(N)(=O)=O)cc1[N+](=O)[O-]`, the AC50 was 5.43 µM (active).

`N#Cc1nn(-c2c(Cl)cc(C(F)(F)F)cc2Cl)c(N)c1S(=O)C(F)(F)F` (stereo unspecified): the AC50 is 24.6 µM (active).

Consider `Cc1ccc(-c2c(Cl)nc(C#N)n2S(=O)(=O)N(C)C)cc1`, for which the AC50 was 33.1 µM (active).

Consider `Fc1ccc(Oc2ccnc3cc(Cl)cc(Cl)c23)cc1`, for which the AC50 was 8.16 µM (active).

Take `CCOc1cc(Oc2ccc(C(F)(F)F)cc2Cl)ccc1[N+](=O)[O-]`: the AC50 was 4.86 µM (active).

For the molecule `OC(c1ccc(Cl)cc1)(c1cncnc1)c1ccccc1Cl` (stereo unspecified), the AC50 is 36.5 µM (active).

For `Oc1ccccc1-c1ccccc1`, the AC50 was 28.1 µM (active).
